# The supplement of paper PMC5919970
# Where a name gives a salt, the structure may show the parent alone. Over roughly 2,000 compounds, “fractional viability relative to vehicle” has its median near 0.91; the lowest 2% begin near 0.045. Shown is part of a subset that was picked to be rich in the lowest values.
# Test system: TYKNU
# Assay: fractional viability relative to vehicle; TYKNU is a high-grade serous ovarian cancer line; higher = less growth inhibition
# Settings: 72 h
# How it was run: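 TYKNU control cells or lentiCRISPRv2 knockout derivatives were plated at 500 cells per well in duplicate into drug-stamped 384-well plates holding a ~2100-compound library at 2 or 10 μM. Culture was in RPMI 1640 with 10% FBS at 37 °C in 5% CO2, with 72 h of drug treatment. Viability was measured by Cell Titer Glo luminescence, and the averaged duplicate treatment wells were normalised to duplicate control wells at the same plate position.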
# [1] = 2uM, genotype: DNM1L knockout (sgDNM1L #1)
# [2] = 2uM, genotype: sgCTRLA1 (non-targeting control)
# [3] = 10uM, genotype: DNM1L knockout (sgDNM1L #1)
# [4] = 10uM, genotype: sgCTRLA1 (non-targeting control)
smiles,measurement,setting,value
COc1ccc(-c2nc(N3CCOCC3)c3sc(CN(C)c4ncc(C(=O)NO)cn4)cc3n2)cn1,fractional viability,[1],0.0583
same,fractional viability,[2],0.0505
same,fractional viability,[3],0.0565
same,fractional viability,[4],0.0395
O=C(Nc1c(Cl)cncc1Cl)c1ccc(OC(F)F)c(OCC2CC2)c1 [Roflumilast],fractional viability,[1],0.966
same,fractional viability,[2],0.959
same,fractional viability,[3],0.921
same,fractional viability,[4],1
Cc1cc(C)c(S(=O)(=O)n2cc(C)cc2C)c(C)c1,fractional viability,[1],0.788
same,fractional viability,[2],0.862
same,fractional viability,[3],0.757
same,fractional viability,[4],0.765
CC(C)NC[C@H](O)COc1ccc(CCOCC2CC2)cc1 [Levobetaxolol HCl],fractional viability,[1],1.13
same,fractional viability,[2],1.21
same,fractional viability,[3],0.846
same,fractional viability,[4],1.27
C=CC(=O)Nc1cc(Nc2nccc(-c3cn(C)c4ccccc34)n2)c(OC)cc1N(C)CCN(C)C,fractional viability,[1],0.614
same,fractional viability,[2],0.895
same,fractional viability,[3],0.0431
same,fractional viability,[4],0.0512
C=CC(=O)Nc1cccc(Nc2nc(Nc3ccc(NC4CN(CCF)C4)cc3OC)ncc2C(F)(F)F)c1,fractional viability,[1],0.67
same,fractional viability,[2],0.752
same,fractional viability,[3],0.164
same,fractional viability,[4],0.154
C=CC(=O)Nc1cc(Nc2nccc(-c3c[nH]c4ccccc34)n2)c(OC)cc1N(C)CCN(C)C,fractional viability,[1],0.324
same,fractional viability,[2],0.409
same,fractional viability,[3],0.0466
same,fractional viability,[4],0.0525
COc1nc(OCc2cccc(-c3ccccc3)c2C)ccc1CNCCNC(C)=O [PD-1/PD-L1 inhibitor 2],fractional viability,[1],0.852
same,fractional viability,[2],0.872
same,fractional viability,[3],0.501
same,fractional viability,[4],0.0875
O=C(/C=C\n1cnc(-c2cc(C(F)(F)F)cc(C(F)(F)F)c2)n1)NNc1ccccn1 [Verdinexor (KPT-335)],fractional viability,[1],0.137
same,fractional viability,[2],0.13
same,fractional viability,[3],0.162
same,fractional viability,[4],0.121
C[C@@H]1O[C@@H](O[C@H]2[C@H](Oc3cc(O)c4c(c3)O[C@H](c3ccc(O)cc3)CC4=O)O[C@H](CO)[C@@H](O)[C@@H]2O)[C@H](O)[C@H](O)[C@H]1O [Naringin],fractional viability,[1],0.915
same,fractional viability,[2],1.12
same,fractional viability,[3],0.827
same,fractional viability,[4],1
c1nc2c(NC3CCCCC3)nc(Nc3ccc(N4CCOCC4)cc3)nc2[nH]1 [Reversine],fractional viability,[1],0.545
same,fractional viability,[2],0.579
same,fractional viability,[3],0.229
same,fractional viability,[4],0.216
CN1CCC(Nc2nc(Nc3ccc(Oc4ccccc4)cc3)c3c(=O)[nH]cc(Br)c3n2)CC1,fractional viability,[1],0.131
same,fractional viability,[2],0.279
same,fractional viability,[3],0.0286
same,fractional viability,[4],0.0109
C=C1CC[C@H](O)C/C1=C/C=C1\CCC[C@]2(C)[C@@H]([C@H](C)/C=C/[C@H](C)C(C)C)CC[C@@H]12 [Vitamin D2],fractional viability,[1],1.19
same,fractional viability,[2],1.02
same,fractional viability,[3],0.175
same,fractional viability,[4],0.739
O=C1NC(=O)/C(=C/c2cccc(C(F)(F)F)c2)S1,fractional viability,[1],0.748
same,fractional viability,[2],0.945
same,fractional viability,[3],0.687
same,fractional viability,[4],0.786
COc1ccc2c(c1)CCC1C2CCC2(C)C(NCCCCCCN3C(=O)C=CC3=O)CCC12 (stereo unspecified),fractional viability,[1],0.849
same,fractional viability,[2],0.972
same,fractional viability,[3],0.942
same,fractional viability,[4],0.781
C[C@H]1O[C@@H](n2cc(F)c(=O)[nH]c2=O)[C@H](O)[C@@H]1O [Doxifluridine],fractional viability,[1],1.11
same,fractional viability,[2],1.13
same,fractional viability,[3],0.893
same,fractional viability,[4],1.06
CCCCc1oc2ccc(NS(C)(=O)=O)cc2c1C(=O)c1ccc(OCCCN(CCCC)CCCC)cc1 [Dronedarone HCl],fractional viability,[1],0.712
same,fractional viability,[2],0.919
same,fractional viability,[3],0.0442
same,fractional viability,[4],0.0545
CN(CCOc1ccc(NS(C)(=O)=O)cc1)CCc1ccc(NS(C)(=O)=O)cc1 [Dofetilide],fractional viability,[1],0.999
same,fractional viability,[2],0.981
same,fractional viability,[3],0.838
same,fractional viability,[4],0.933
CCCCc1oc2ccccc2c1C(=O)c1cc(I)c(OCCN(CC)CC)c(I)c1 [Amiodarone HCl],fractional viability,[1],0.996
same,fractional viability,[2],1.07
same,fractional viability,[3],0.736
same,fractional viability,[4],0.965
CN(C)c1nc(N(C)C)nc(N(C)C)n1 [Altretamine],fractional viability,[1],1.05
same,fractional viability,[2],1.07
same,fractional viability,[3],0.977
same,fractional viability,[4],1.03
CNC(=O)c1ccccc1Oc1nc(Nc2cc(OC)c(OC)c(OC)c2)ncc1Br,fractional viability,[1],0.847
same,fractional viability,[2],0.94
same,fractional viability,[3],0.581
same,fractional viability,[4],0.589
CN(CC(=O)N(Cc1ccc(C2CCCCC2)cc1)c1ccc(C(=O)O)cc1)S(=O)(=O)c1c(F)c(F)c(F)c(F)c1F,fractional viability,[1],0.435
same,fractional viability,[2],0.661
same,fractional viability,[3],0.042
same,fractional viability,[4],0.0176
FC(F)(F)c1ccc(/C=C/c2nc(COc3ccc(CCCCn4ccnn4)cc3)co2)cc1 [Mubritinib (TAK 165)],fractional viability,[1],0.716
same,fractional viability,[2],0.534
same,fractional viability,[3],0.545
same,fractional viability,[4],0.517
O=C1CCC[C@@H]2[C@H]3CCC[N+]4([O-])CCC[C@@H](CN12)[C@@H]34 (stereo partly specified) [Oxymatrine],fractional viability,[1],0.927
same,fractional viability,[2],1.15
same,fractional viability,[3],0.812
same,fractional viability,[4],1.1
CC1=CC(=O)NS(=O)(=O)O1 [Acesulfame Potassium],fractional viability,[1],1.16
same,fractional viability,[2],1.13
same,fractional viability,[3],0.791
same,fractional viability,[4],1.17
CC(C)(C)c1ccc(S(=O)(=O)/C=C/C#N)cc1,fractional viability,[1],0.119
same,fractional viability,[2],0.091
same,fractional viability,[3],0.0418
same,fractional viability,[4],0.0217
Cc1ccc(S(=O)(=O)/C=C/C#N)cc1,fractional viability,[1],0.0925
same,fractional viability,[2],0.0355
same,fractional viability,[3],0.0225
same,fractional viability,[4],0.01
C/C=C1/[C@H](O[C@@H]2O[C@H](CO)[C@@H](O)[C@H](O)[C@H]2O)OC=C(C(=O)OC)[C@H]1CC(=O)OCCc1ccc(O)c(O)c1 [Oleuropein],fractional viability,[1],0.773
same,fractional viability,[2],0.978
same,fractional viability,[3],0.843
same,fractional viability,[4],0.774
CC[C@H](C)C[C@H](C)CCCCCCCCC(=O)N[C@H]1C[C@@H](O)[C@@H](NCCN)NC(=O)[C@@H]2[C@@H](O)CCN2C(=O)[C@H]([C@H](O)CCN)NC(=O)[C@H]([C@H](O)[C@@H](O)c2ccc(O)cc2)NC(=O)[C@@H]2C[C@@H](O)CN2C(=O)[C@H]([C@@H](C)O)NC1=O [Caspofungin Acetate],fractional viability,[1],0.98
same,fractional viability,[2],1.17
same,fractional viability,[3],0.637
same,fractional viability,[4],1.01
